# Source: PubChem BioAssay AID1159577 (Broad Institute, 2015)
# The campaign covered roughly 1,300 compounds. About 240 (18%) were called active. Inconclusive results (about 8%) are left out. The list is a sample of the results. Measured potencies and affinities stand elsewhere. A number with no mark means an inactive call. How the calls were made is not given here.
# Test: toxicity to human hepatoma HepG2 cells – cell-based, cherry-picked samples, cytotoxicity control, dose response (AID 1159577);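 further: 0% = neutral control wells and -100% = positive control wells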
# Conditions: HepG2 cytotoxicity counterscreen, plate reader; series mostly up to 19.5 µM; activity change, negative = cytotoxicity: at the top concentration
row,Structure (SMILES),"activity change, negative = cytotoxicity"
1,O=C(C[C@@H]1C[C@H]2c3cc(NC(=O)Nc4ccccc4)ccc3O[C@H]2[C@H](CO)O1)NCc1ccccc1,-34.5%
2,O=C(c1cccnc1)N1CC(=O)N2[C@H](C1)[C@@H](c1ccc(-c3cccnc3)cc1)[C@@H]2CO,2.75%
3,CN1c2ccc(-c3ccccc3)cc2[C@@H]2[C@@H](CCN2C(=O)c2ccccc2)[C@H]1CO,4.78%
4,CCS(=O)(=O)N1CCCCN2[C@H](CO)[C@@H](c3ccc(-c4cccc(C#N)c4)cc3)[C@@H]2C1,7.54%
5,COc1ccc(NC(=O)N2CCCCN3[C@H](CO)[C@H](c4ccc(-c5ccccc5F)cc4)[C@@H]3C2)cc1,-16.4%
6,CCS(=O)(=O)N1CC(=O)N2[C@H](CO)[C@@H](c3ccc(-c4ccccc4F)cc3)[C@@H]2C1,5.53%
7,Cc1cccc(S(=O)(=O)N2CCCCN3[C@H](C2)[C@@H](c2ccc(-c4cccnc4)cc2)[C@@H]3CO)c1,22.7%
8,N#C[C@@H]1[C@H](c2ccccc2/C=C/c2ccccc2)[C@H](CO)N1S(=O)(=O)c1ccc(F)cc1,-7.03%
9,CCCC(=O)Nc1ccc2c(c1)OC[C@@H](C)N(Cc1cccc(F)c1)C[C@@H](C)[C@H](OC)CN(C)C2=O,13.8%
10,CC(C)NC(=O)N1[C@H](CO)[C@@H](c2ccccc2)C12CN(Cc1ccc(Cl)cc1)C2,-15.9%
11,CO[C@H]1CN(C)C(=O)c2cc(NC(=O)Cc3ccccc3)ccc2OC[C@H](C)N(C(=O)c2ccccc2F)C[C@H]1C,-0.533%
12,CCCNC(=O)Nc1ccc2c(c1)OC[C@H](C)N(Cc1ccc(-c3ccccn3)cc1)C[C@H](C)[C@H](OC)CN(C)C2=O,14.3%
13,COc1cccc(S(=O)(=O)N2CCC3(CC2)CN[C@H](CO)c2[nH]c4cc(OC)ccc4c23)c1,3.97% [at 21 µM]
14,C[C@@H]1CN([C@H](C)CO)S(=O)(=O)c2ccc(C#Cc3ccccc3)cc2O[C@H]1CN(C)C(=O)C1CC1,-11.3%
15,CO[C@@H]1CN(C)C(=O)c2ccc(NC(=O)c3ccc4c(c3)OCO4)cc2OC[C@@H](C)N(Cc2ccc3c(c2)OCO3)C[C@H]1C,21.5%
16,COc1ccc2c3c([nH]c2c1)[C@@H](CO)N(Cc1cc(F)ccc1F)CC31CCN(C(=O)C2CCC2)CC1,1.16%
17,CCS(=O)(=O)N1CCCCN2[C@H](CO)[C@H](c3ccc(-c4cccc(C#N)c4)cc3)[C@@H]2C1,-8.99%
18,CCS(=O)(=O)N1CCCCN2[C@H](CO)[C@H](c3ccc(-c4cccc(C#N)c4)cc3)[C@H]2C1,-1.59%
19,O=C(c1cnccn1)N1CC(=O)N2[C@@H](CO)[C@H](c3ccc(C#CCc4ccccc4)cc3)[C@@H]2C1,-3.35%
20,C[C@H]1CN([C@@H](C)CO)C(=O)c2cc(NC(=O)Nc3ccc(C(F)(F)F)cc3)ccc2O[C@@H]1CN(C)C(=O)Nc1cccc2ccccc12,13.6%
21,CCCC#Cc1ccc(CC[C@H]2O[C@H]3CC[C@H](CO)O[C@H]3C[C@@H]2n2cc(C(C)(C)O)nn2)cc1,-0.199%
22,O=C(Nc1ccccc1F)N1CC(=O)N2[C@H](CO)[C@@H](c3ccc(-c4ccccc4)cc3)[C@H]2C1,16.1%
23,O=C(Nc1cccc(F)c1)N1CC(=O)N2[C@H](C1)[C@@H](c1ccc(C#CC3CC3)cc1)[C@@H]2CO,12.5%
24,COc1ccccc1NC(=O)N1CCCCN2[C@@H](CO)[C@H](c3ccc(C#CC4CC4)cc3)[C@@H]2C1,-11.9%

row,Structure (SMILES),"activity change, negative = cytotoxicity"
1,COc1ccccc1NC(=O)N1CCCCN2[C@H](C1)[C@H](c1ccc(C#CC3CC3)cc1)[C@@H]2CO,21.3%
2,CO[C@H]1CN(C)C(=O)c2cc(NC(=O)C3CC3)ccc2OC[C@H](C)N(Cc2cc(F)ccc2F)C[C@H]1C,10.8%
3,COCC(=O)N1[C@@H](C#N)[C@H](c2ccccc2-c2ccccc2)[C@@H]1CO,-10.8% [at 21 µM]
4,CCCC#Cc1ccc2c(c1)[C@@H]1[C@@H](CCN1S(=O)(=O)c1ccccc1C)[C@@H](CO)N2,6.95% [at 21 µM]
5,COc1ccc2c3c([nH]c2c1)[C@H](CO)N(Cc1cc(F)ccc1F)CC31CN(C(=O)C2CCC2)C1,9.59%
6,COc1ccc(-c2ccccc2[C@H]2[C@@H](C#N)N(C(=O)C3CCCCC3)[C@H]2CO)cc1,1.19%
7,C[C@@H]1CN([C@H](C)CO)C(=O)c2cccc(NC(=O)c3ccc(-c4nccs4)cc3)c2O[C@H]1CN(C)Cc1ccc2c(c1)OCO2,0.334%
8,CCCNC(=O)N1[C@H](C#N)[C@H](c2ccc(C3=CCCCC3)cc2)[C@H]1CO,-10.4% [at 21 µM]
9,N#C[C@@H]1[C@H](c2ccc(C3=CCCC3)cc2)[C@@H](CO)N1C(=O)NC1CCCC1,-23.9%
10,C/C=C/c1ccc([C@H]2[C@@H](CO)N(C(=O)C3CCCC3)[C@H]2CNCCC)cc1,-0.865% [at 21 µM]
11,CCCNC(=O)N1[C@H](C#N)[C@@H](c2ccccc2C2=CCCC2)[C@@H]1CO,-20.4% [at 21 µM]
12,CCC(=O)N1[C@H](CO)[C@H](c2ccc(C3=CCCCC3)cc2)[C@H]1CNCC1CCC1,-15%
13,OC[C@@H]1[C@H](c2ccc(C3=CCCC3)cc2)[C@@H](CNC2CCCC2)N1CC1CC1,-13.2%
14,N#C[C@@H]1[C@@H](c2ccc(C3=CCCCC3)cc2)[C@H](CO)N1C(=O)NC1CCCC1,3.23%
15,CCCNC[C@H]1[C@@H](c2ccc(C3=CCCCC3)cc2)[C@@H](CO)N1C(=O)C1CCC1,-12.2%
16,COc1ccc(C#Cc2cccc(-c3nc(C(=O)NCc4ccc5c(c4)OCO5)cc4c3[C@@H](CCO)N(S(=O)C(C)(C)C)C4)c2)cc1OC (stereo not given in full),8.9%
17,C[C@H]1CN([C@@H](C)CO)C(=O)c2c(c3ccccc3n2C)-c2ccccc2CO[C@@H]1CN(C)C(=O)Nc1cccc(F)c1,-4.89%
18,Cc1ccc(S(=O)(=O)N(C)C[C@H]2Oc3cc(C#Cc4ccncc4)ccc3S(=O)(=O)N([C@@H](C)CO)C[C@@H]2C)cc1,4.85%
19,CO[C@@H]1CN(C)C(=O)c2ccc(NC(=O)Nc3ccccc3F)cc2OC[C@@H](C)N(CCC(F)(F)F)C[C@H]1C,35.7% [at 21 µM]
20,CO[C@H]1CN(C)C(=O)c2ccc(NS(=O)(=O)CC(F)(F)F)cc2OC[C@H](C)N(C)C[C@@H]1C,0.408% [at 21 µM]
21,COc1ccc(C#Cc2ccc([C@@H]3[C@@H](CO)N4C(=O)CN(C(=O)c5ccccc5)C[C@H]34)cc2)cc1,-1.78%
22,COc1cccc(C#Cc2ccc([C@H]3[C@@H](CO)N(C(=O)C4CCC4)[C@H]3C#N)cc2)c1,6.14%
23,C[C@H]1CN([C@@H](C)CO)C(=O)c2cc(NC(=O)Nc3cccc4ccccc34)ccc2O[C@H]1CN(C)C(=O)Nc1ccc(C(F)(F)F)cc1,4.51%
24,C[C@@H]1CN([C@H](C)CO)C(=O)c2cccc(NC(=O)Nc3cccc4ccccc34)c2O[C@@H]1CN(C)C(=O)Nc1ccc(C(F)(F)F)cc1,2.88%

row,Structure (SMILES),"activity change, negative = cytotoxicity"
1,COc1cccc(-c2cn(CC[C@@H]3CC[C@@H](NS(=O)(=O)c4ccccc4Cl)[C@H](CO)O3)nn2)c1,1.93%
2,COc1ccccc1S(=O)(=O)N[C@H]1CC[C@@H](CCn2cc(C3CCCC3)nn2)O[C@@H]1CO,7%
3,COc1ccc(C#Cc2cccc(-c3nc(C(=O)N[C@@H]4CCN(Cc5ccccc5)C4)cc4c3[C@H](CCO)N(S(=O)C(C)(C)C)C4)c2)cc1OC (stereo not given in full),-5.33%
4,O=C(Nc1ccc(F)cc1)N1CCCCN2[C@H](C1)[C@H](c1ccc(C#Cc3ccccc3)cc1)[C@@H]2CO,-8.08%
5,O=C(Nc1ccc(F)cc1)N1CCCCN2[C@H](CO)[C@H](c3ccc(C#Cc4ccccc4)cc3)[C@@H]2C1,5.78%
6,CCC(=O)N1CC2(C1)[C@H](c1ccccc1)[C@H](CO)N2Cc1ccccc1OC,-15.2%
7,CC(C)(C)[S@](=O)N1Cc2cc(C(=O)NCc3ccccc3F)nc(-c3cccc(-c4ccncc4)c3)c2[C@@H]1CCO,3.09% [at 21 µM]
8,COc1ccc(-c2ccc([C@@H]3[C@@H](CO)N4CCCCN(C(=O)c5ccc6c(c5)OCO6)C[C@@H]34)cc2)cc1,-15.9%
9,COc1ccc(CNC(=O)c2cc3c(c(-c4cccc(-c5cccc(C#N)c5)c4)n2)[C@H](CCO)N([S@@](=O)C(C)(C)C)C3)cc1,8.03% [at 21 µM]
10,C[C@H]1CN([C@@H](C)CO)C(=O)c2c(c3ccccc3n2C)-c2ccccc2CO[C@H]1CN(C)S(=O)(=O)c1ccc([N+](=O)[O-])cc1,24.4%
11,N#C[C@@H]1[C@H](c2ccccc2-c2ccc(F)cc2)[C@H](CO)N1C(=O)NC1CCCC1,-6.01% [at 21 µM]
12,Cc1ccccc1S(=O)(=O)N(C)C[C@H]1OCc2ccccc2-c2ccccc2C(=O)N([C@@H](C)CO)C[C@H]1C,14.9%
13,CO[C@@H]1CN(C)C(=O)c2cc(NC(=O)c3nc4ccccc4s3)ccc2OC[C@H](C)NC[C@H]1C,-7.06% [at 18 µM]
14,CO[C@H]1CN(C)C(=O)c2cc(NC(=O)c3nc4ccccc4s3)ccc2OC[C@H](C)NC[C@@H]1C,3.64%
15,CO[C@@H]1CN(C)C(=O)c2ccc(NC(=O)C3CC3)cc2OC[C@@H](C)N(Cc2cc(F)ccc2F)C[C@H]1C,28.2%
16,COc1ccc(C#Cc2ccc3c(c2)[C@@H]2[C@@H](CCN2C(=O)C2CCCC2)[C@@H](CO)N3)cc1,-3.3%
17,CCC(=O)N1CC2(C1)CN(Cc1ccccc1Cl)[C@@H](CO)c1[nH]c3cc(OC)ccc3c12,-18%
18,COc1ccccc1NC(=O)N1CC[C@H]2[C@@H]1c1cc(C#Cc3ccc(F)cc3)ccc1N(C)[C@H]2CO,0.332%
19,C[C@H]1CN([C@@H](C)CO)C(=O)c2c(c3ccccc3n2C)-c2ccccc2CO[C@@H]1CN(C)S(=O)(=O)c1ccccc1F,26.4%
20,CO[C@@H]1CN(C)C(=O)c2cc(NC(=O)c3ccc(Oc4ccccc4)cc3)ccc2OC[C@H](C)NC[C@@H]1C,-20.5%
21,CO[C@@H]1CN(C)C(=O)c2ccc(NC(=O)c3ccc(F)cc3)cc2OC[C@@H](C)N(C(=O)c2ccc(F)cc2)C[C@@H]1C,-17.4%
22,COc1cccc(NC(=O)Nc2ccc3c(c2)C(=O)N(C)C[C@@H](OC)[C@H](C)CN[C@@H](C)CO3)c1,14.9%
